# Data from PubChem BioAssay.
# Calls of active or inactive are those of the source. Cut-off read from the data, not from the text of the source, unless noted: active = inhibition above about 80%; inactive = the rest.
# What was measured:
# [1] = LFS_MB_P medulloblastoma growth inhibition, cell-based, chromothripsis tumors, cisplatin or BGB combos (AID 1671449); settings: LFS_MB_P medulloblastoma cells;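 note: cells exposed for 96 hours; 0% = vehicle DMSO and 100% = killing by high DMSO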
# [2] = HDN33 neuroblastoma growth inhibition, cell-based, chromothripsis tumors, cisplatin or BGB combos (AID 1671450); settings: HDN33 neuroblastoma cells, stronger effect = higher value;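 note: cells exposed to compound for four days; 0% = vehicle DMSO and 100% = cell killing by high DMSO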
# [3] = ICB984 medulloblastoma cell growth inhibition, synergistic combos for chromothripsis tumors, cisplatin or BGB combos (AID 1671451; call rule not given here;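 note: cells exposed for 96 hours before readout; 0% = vehicle DMSO and 100% = killing by high DMSO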); settings: ICB984 medulloblastoma cells, drug combinations, stronger effect = higher value
# [4] = LFS_MB_1R medulloblastoma cell growth inhibition, synergistic combos for chromothripsis tumors, cisplatin or BGB combos (AID 1671452); settings: LFS_MB_1R medulloblastoma cells, stronger effect = higher value;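 note: cells exposed for 96 hours before readout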
# [5] = HTB85 osteosarcoma cell growth inhibition, synergistic combos for chromothripsis tumors, BGB or cisplatin IC20 combos (AID 1671453); settings: HTB85 osteosarcoma cells, drug combinations, stronger effect = higher value;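 note: cells exposed for 96 hours before readout; 0% = vehicle DMSO and 100% = high DMSO killing control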
# [6] = CRL2098 osteosarcoma cell growth inhibition, synergistic combos for chromothripsis tumors, BGB or cisplatin IC20 combos (AID 1671454); settings: CRL2098 osteosarcoma cells, drug combinations, stronger effect = higher value;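 note: cells exposed for 96 h before readout; 0% = vehicle DMSO and 100% = killing by high DMSO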
# [7] = HD-MB03 medulloblastoma cell growth inhibition, synergistic combos for chromothripsis tumors, BGB or cisplatin IC20 combos (AID 1671455; in the data active = inhibition above about 83%;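 note: 0% = vehicle DMSO and 100% = high DMSO as cytotoxic control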); settings: HD-MB03 medulloblastoma cells, stronger effect = higher value
# [8] = UWB1.289 ovarian carcinoma cell growth inhibition, synergistic combos for chromothripsis tumors, BGB or cisplatin combos (AID 1671456); settings: UWB1.289 ovarian carcinoma cells, stronger effect = higher value;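 note: cells exposed to compound for four days; 0% = vehicle DMSO and 100% = killing by high DMSO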
# [9] = LFS_MB_2R medulloblastoma cell growth inhibition, synergistic combos for chromothripsis tumors, cisplatin combos (AID 1671457); settings: LFS_MB_2R medulloblastoma cells, stronger effect = higher value;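 note: cells exposed to compound for four days before readout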
# [10] = MDA-MB-436 breast carcinoma cell growth inhibition, synergistic combos for chromothripsis tumors, BGB or cisplatin combos (AID 1671458; call rule not given here;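 note: cells exposed for 96 hours; 0% = vehicle DMSO and 100% = killing by high DMSO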); settings: MDA-MB-436 breast carcinoma growth inhibition, drug combinations, stronger effect = higher value
# [11] = UWB1.289_BRCA1 ovarian cancer growth, cell-based, BGB or cisplatin combinations (AID 1671459); settings: UWB1.289 BRCA1 ovarian carcinoma, drug combinations, stronger effect = higher value
# [12] = human astrocyte viability loss, single and combined drugs, cytotoxicity control for chromothriptic childhood tumor combination screen, cell-based, BGB or cisplatin IC20 combos (AID 1671460); settings: Human astrocytes, drug combinations, stronger effect = higher value;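 note: cells exposed to compounds for 96 hours before viability readout; 0% = vehicle and 100% = killing control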
# [13] = growth inhibition of BT084 medulloblastoma cells, cell-based, ICGC_MB145, cisplatin and BGB IC40 combos (AID 1671461); settings: drug combinations, stronger effect = higher value;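 note: cells exposed to drugs for 96 hours; 0% = vehicle DMSO and 100% = high DMSO full killing control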
# [14] = growth inhibition of RCMB18 medulloblastoma cells, cell-based, cisplatin and BGB IC40 combos (AID 1671462); settings: stronger effect = higher value;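 note: cells exposed to compound for four days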
# [15] = growth inhibition of CRL1545 osteosarcoma cells, cell-based, cisplatin and BGB IC20 combos (AID 1671464); settings: stronger effect = higher value;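 note: cells exposed to compound for 96 hours before readout; 0% = vehicle DMSO and 100% = high DMSO killing control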
# [16] = measured here: combination with BGB IC40, at 0.05 µM
# [17] = measured here: with BGB IC20 combination, at 0.5 µM
# [18] = measured here: with cisplatin IC20 combination, at 0.5 µM
# [19] = measured here: combination with cisplatin, at 0.5 µM
# [20] = measured here: combination with cisplatin, at 5 µM
smiles,measurement,setting,value
Cc1ccc([N+](=O)[O-])cc1S(=O)(=O)N(C)/N=C\c1cnc2ccc(Br)cn12,inhibition,"[1]; at 0.5 µM, stronger effect = higher value",61.9% (inactive)
same,inhibition,"[1]; measured here: combination with BGB IC20, at 0.005 µM",-13.3%
same,inhibition,"[1]; measured here: combination with BGB IC40, at 0.005 µM",-40.2%
same,inhibition,[1]; [16],-31.8%
same,inhibition,"[1]; measured here: combination with cisplatin, at 0.5 µM, stronger effect = higher value",56.3%
same,inhibition,"[1]; measured here: combination with cisplatin, at 5 µM, stronger effect = higher value",118%
same,inhibition,"[2]; BGB combo, at 5 µM",99.2%
same,inhibition,[2]; at 0.5 µM,94.3% (active)
same,inhibition,"[2]; cisplatin combo, at 5 µM",99.5%
same,inhibition,[2]; [17],94%
same,inhibition,[2]; [18],93.5%
same,inhibition,"[2]; single agent, at 5 µM",99.5%
same,inhibition,"[3]; BGB IC20 combo, at 0.005 µM",97.1%
same,inhibition,"[3]; BGB IC40 combo, at 0.005 µM",95.5%
same,inhibition,"[3]; BGB IC40 combo, at 0.05 µM",97.1%
same,inhibition,[3]; at 0.5 µM,-13.8% (inactive)
same,inhibition,"[3]; cisplatin combo, at 0.05 µM",97%
same,inhibition,"[3]; cisplatin combo, at 0.5 µM",-12.8%
same,inhibition,"[3]; cisplatin combo, at 5 µM",-10.7%
same,inhibition,"[3]; measured here: 5 uM single agent, at 5 µM",-35%
same,inhibition,[4]; at 0.5 µM,97.7% (active)
same,inhibition,[4]; [16],22.2%
same,inhibition,[4]; [19],94.2%
same,inhibition,[4]; [20],99.5%
same,inhibition,[5]; at 0.5 µM,95.7% (active)
same,inhibition,"[5]; measured here: with BGB IC20, at 0.5 µM",97.6%
same,inhibition,"[5]; measured here: with BGB IC20, at 5 µM",99.7%
same,inhibition,"[5]; measured here: with cisplatin IC20, at 0.5 µM",99.5%
same,inhibition,"[5]; measured here: with cisplatin IC20, at 5 µM",99.8%
same,inhibition,"[5]; single agent, at 5 µM",99.8%
same,inhibition,[6]; at 0.5 µM,94.2% (active)
same,inhibition,"[6]; measured here: combination with BGB at IC20, at 0.5 µM",89.1%
same,inhibition,"[6]; measured here: combination with cisplatin at IC20, at 0.5 µM",96.8%
same,inhibition,[7]; at 0.5 µM,92.1% (active)
same,inhibition,"[7]; measured here: combo with BGB at IC20, at 0.5 µM",88.3%
same,inhibition,"[7]; measured here: combo with cisplatin at IC20, at 0.5 µM",94.9%
same,inhibition,[8]; at 0.5 µM,64.8% (inactive)
same,inhibition,"[8]; measured here: inhibition with BGB combination, at 0.05 µM",-16.8%
same,inhibition,"[8]; measured here: inhibition with cisplatin combination, at 0.05 µM",-30.8%
same,inhibition,[9]; at 0.5 µM,89.4% (active)
same,inhibition,[9]; [19],92.7%
same,inhibition,[9]; [20],91.4%
same,inhibition,[10]; at 0.5 µM,79.4% (inactive)
same,inhibition,"[10]; measured here: BGB combination, at 0.5 µM",72.5%
same,inhibition,"[10]; measured here: BGB combination, at 5 µM",55.5%
same,inhibition,"[10]; measured here: cisplatin combination, at 0.5 µM",86.1%
same,inhibition,"[10]; measured here: cisplatin combination, at 5 µM",74.6%
same,inhibition,"[11]; BGB combination, concentration series, at 5 µM",89.5%
same,inhibition,[11]; at 0.5 µM,74.9% (inactive)
same,inhibition,"[11]; cisplatin combination, concentration series, at 5 µM",96.2%
same,inhibition,[12]; at 0.5 µM,80.6% (active)
same,inhibition,"[12]; measured here: combo with BGB IC20, at 0.5 µM",72.4%
same,inhibition,"[12]; measured here: combo with cisplatin IC20, at 0.5 µM",82.6%
same,inhibition,[13]; at 0.5 µM,-3% (inactive)
same,inhibition,"[13]; cisplatin combination, at 0.5 µM",-27.5%
same,inhibition,"[13]; cisplatin combination, at 5 µM",-30.7%
same,inhibition,"[13]; measured here: BGB IC40 combination 0.05 uM, at 0.05 µM",-4.87%
same,inhibition,"[13]; single agent, at 5 µM",-15.9%
same,inhibition,[14]; at 0.5 µM,67.8% (inactive)
same,inhibition,"[14]; cisplatin combo, at 5 µM",70%
same,inhibition,"[14]; measured here: BGB IC40 combination, at 0.05 µM",19.8%
same,inhibition,[14]; [19],52.5%
same,inhibition,"[14]; single agent, at 5 µM",76%
same,inhibition,[15]; at 0.5 µM,98% (active)
same,inhibition,[15]; [17],98.1%
same,inhibition,[15]; [18],97.9%
same,inhibition,"[15]; single agent, at 0.05 µM",-77.2%
same,inhibition,"[15]; single agent, at 5 µM",100%
